Data on two sequences can be found in PMC7862700, “An all-to-all approach to the identification of sequence-specific readers for epigenetic DNA modifications on cytosine”.

What all share (assay): DAPPL (digital affinity profiling via proximity ligation, sequencing); 10 mM Tris-HCl pH 7.5, 50 mM NaCl, 1 mM DTT, 4% glycerol, room temperature, 30 min; GST-TFs on glutathione beads, 16-mer random dsDNA library, 0.1% formaldehyde crosslink after washing; high values mean tight binding
Common to all, as to details: protein: recombinant; tags: N-terminal GST; dsDNA, one strand shown

For assay [1], the target named is T1, GABPA (Homo sapiens, UniProt Q06546 1-454).
T1 sequence: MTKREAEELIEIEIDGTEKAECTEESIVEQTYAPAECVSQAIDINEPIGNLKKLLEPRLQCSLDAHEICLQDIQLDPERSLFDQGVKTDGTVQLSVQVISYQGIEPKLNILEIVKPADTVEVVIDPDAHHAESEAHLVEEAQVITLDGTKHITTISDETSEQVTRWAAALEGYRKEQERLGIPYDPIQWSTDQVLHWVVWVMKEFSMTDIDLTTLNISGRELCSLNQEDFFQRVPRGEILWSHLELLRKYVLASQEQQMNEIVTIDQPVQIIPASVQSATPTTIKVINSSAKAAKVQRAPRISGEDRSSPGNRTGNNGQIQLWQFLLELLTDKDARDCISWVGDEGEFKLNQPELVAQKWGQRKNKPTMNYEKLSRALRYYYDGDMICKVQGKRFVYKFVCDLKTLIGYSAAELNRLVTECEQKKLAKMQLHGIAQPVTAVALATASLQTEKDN
The essentials: (§1)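 GST fusions of human transcription factors were expressed in yeast and captured with glutathione beads. Once given DNA barcodes and pooled alongside a tag-only sample, they were incubated for 30 min at room temperature with 200 nmole of a random double-stranded 16-mer DNA library in Tris/NaCl/DTT/glycerol buffer, then washed, crosslinked (0.1% formaldehyde), proximity-ligated, PCR-amplified and sequenced on an Illumina NextSeq500. The binding signal of each hexamer is its read frequency for a factor divided by its frequency for the tag-only sample.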

In assay [2] the target is ETV5 (Homo sapiens, UniProt P41161 1-510). The essentials: as §1
ETV5, sequence (P41161 whole entry): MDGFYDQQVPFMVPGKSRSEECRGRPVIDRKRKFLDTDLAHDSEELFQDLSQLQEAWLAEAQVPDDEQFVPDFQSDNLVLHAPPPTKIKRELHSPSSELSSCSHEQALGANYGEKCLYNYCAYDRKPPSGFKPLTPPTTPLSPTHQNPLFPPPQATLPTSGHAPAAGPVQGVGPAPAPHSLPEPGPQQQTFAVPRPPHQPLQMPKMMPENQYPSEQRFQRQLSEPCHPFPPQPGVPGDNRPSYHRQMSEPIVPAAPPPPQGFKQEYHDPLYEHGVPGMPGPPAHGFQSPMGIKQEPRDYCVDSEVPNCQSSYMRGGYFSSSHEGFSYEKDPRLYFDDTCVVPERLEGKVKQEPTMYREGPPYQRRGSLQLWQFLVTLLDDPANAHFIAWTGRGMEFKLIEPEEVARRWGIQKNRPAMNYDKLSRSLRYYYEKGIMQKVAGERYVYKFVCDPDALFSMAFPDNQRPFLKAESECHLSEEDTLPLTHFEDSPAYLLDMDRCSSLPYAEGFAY
Assay [3] deals with T2, ELF3 (Homo sapiens, UniProt P78545 1-371).
T2 sequence: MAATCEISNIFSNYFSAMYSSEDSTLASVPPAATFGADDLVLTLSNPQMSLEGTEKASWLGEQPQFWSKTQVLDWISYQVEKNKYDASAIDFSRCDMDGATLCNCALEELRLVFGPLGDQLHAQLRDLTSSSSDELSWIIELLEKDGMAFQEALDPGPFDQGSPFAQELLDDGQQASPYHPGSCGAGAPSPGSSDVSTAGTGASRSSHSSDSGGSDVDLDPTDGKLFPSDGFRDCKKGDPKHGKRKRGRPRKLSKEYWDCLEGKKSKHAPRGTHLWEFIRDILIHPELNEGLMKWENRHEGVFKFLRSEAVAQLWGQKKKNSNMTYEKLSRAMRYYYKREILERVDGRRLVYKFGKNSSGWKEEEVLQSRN
The essentials: as §1

The target of assay [4] is T3, ETV3 (Homo sapiens, UniProt P41162-2 1-143).
T3 sequence: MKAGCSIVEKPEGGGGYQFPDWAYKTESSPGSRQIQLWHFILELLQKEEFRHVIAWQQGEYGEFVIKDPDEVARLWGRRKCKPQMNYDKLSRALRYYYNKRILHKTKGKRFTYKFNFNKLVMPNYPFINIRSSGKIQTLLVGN
The essentials: as §1

For assay [5], the target named is T4, ELK1 (Homo sapiens, UniProt P19419 1-428).
T4 sequence: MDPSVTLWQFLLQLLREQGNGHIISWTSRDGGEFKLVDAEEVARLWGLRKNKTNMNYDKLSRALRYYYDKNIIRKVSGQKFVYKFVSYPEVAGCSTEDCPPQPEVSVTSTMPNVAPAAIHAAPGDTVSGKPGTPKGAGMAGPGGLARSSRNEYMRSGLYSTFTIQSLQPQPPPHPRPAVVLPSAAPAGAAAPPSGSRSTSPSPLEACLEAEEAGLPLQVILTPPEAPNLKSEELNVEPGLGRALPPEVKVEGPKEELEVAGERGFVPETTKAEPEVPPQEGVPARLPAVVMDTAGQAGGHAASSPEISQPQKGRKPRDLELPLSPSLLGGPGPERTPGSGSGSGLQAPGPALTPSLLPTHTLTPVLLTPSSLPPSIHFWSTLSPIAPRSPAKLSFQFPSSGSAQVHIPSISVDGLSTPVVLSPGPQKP
The essentials: as §1

Assay [6] concerns the target T5, ERG (Homo sapiens, UniProt P11308 1-479).
T5 sequence: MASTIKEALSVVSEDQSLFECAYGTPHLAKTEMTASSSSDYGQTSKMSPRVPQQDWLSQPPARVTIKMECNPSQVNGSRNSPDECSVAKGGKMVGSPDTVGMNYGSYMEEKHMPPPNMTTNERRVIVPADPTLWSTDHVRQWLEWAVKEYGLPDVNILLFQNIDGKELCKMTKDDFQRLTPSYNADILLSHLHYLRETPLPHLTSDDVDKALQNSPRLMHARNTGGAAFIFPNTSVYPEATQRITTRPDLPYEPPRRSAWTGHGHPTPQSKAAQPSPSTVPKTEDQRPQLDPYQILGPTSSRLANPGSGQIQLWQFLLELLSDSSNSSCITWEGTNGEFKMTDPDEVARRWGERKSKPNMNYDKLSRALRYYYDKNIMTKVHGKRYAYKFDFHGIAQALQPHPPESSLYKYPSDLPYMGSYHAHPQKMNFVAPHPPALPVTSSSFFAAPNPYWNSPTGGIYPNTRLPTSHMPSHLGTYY
The essentials:
as §1

Assay [7] concerns the target ELF1 (Homo sapiens, UniProt P32519 1-619). The essentials:
as §1

Assay [8] has as its target T6, EHF (Homo sapiens, UniProt Q9NZC4 1-300).
T6 sequence: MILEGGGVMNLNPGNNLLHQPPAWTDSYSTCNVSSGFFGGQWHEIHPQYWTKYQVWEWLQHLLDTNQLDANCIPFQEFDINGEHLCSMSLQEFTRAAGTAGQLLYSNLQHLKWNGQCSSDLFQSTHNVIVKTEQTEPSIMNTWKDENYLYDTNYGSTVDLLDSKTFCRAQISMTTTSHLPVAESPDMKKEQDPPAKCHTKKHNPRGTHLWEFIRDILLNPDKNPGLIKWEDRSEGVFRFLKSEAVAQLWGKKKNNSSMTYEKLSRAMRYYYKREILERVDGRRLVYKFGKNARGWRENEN
The essentials: as §1

Assay [9] deals with SPIB (Homo sapiens, UniProt Q01892 1-262). The essentials:
as §1

Assay [10] has as its target T7, FEV (Homo sapiens, UniProt Q99581 1-238).
T7 sequence: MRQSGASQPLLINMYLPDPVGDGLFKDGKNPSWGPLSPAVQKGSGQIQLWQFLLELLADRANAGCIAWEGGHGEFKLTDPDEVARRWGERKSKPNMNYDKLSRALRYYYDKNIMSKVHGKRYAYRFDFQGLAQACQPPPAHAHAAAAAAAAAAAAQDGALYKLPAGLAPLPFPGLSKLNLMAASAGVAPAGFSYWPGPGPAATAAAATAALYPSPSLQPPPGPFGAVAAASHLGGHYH
The essentials: as §1

For assay [11], the target named is T8, ELK4 (Homo sapiens, UniProt P28324-2 1-405).
T8 sequence: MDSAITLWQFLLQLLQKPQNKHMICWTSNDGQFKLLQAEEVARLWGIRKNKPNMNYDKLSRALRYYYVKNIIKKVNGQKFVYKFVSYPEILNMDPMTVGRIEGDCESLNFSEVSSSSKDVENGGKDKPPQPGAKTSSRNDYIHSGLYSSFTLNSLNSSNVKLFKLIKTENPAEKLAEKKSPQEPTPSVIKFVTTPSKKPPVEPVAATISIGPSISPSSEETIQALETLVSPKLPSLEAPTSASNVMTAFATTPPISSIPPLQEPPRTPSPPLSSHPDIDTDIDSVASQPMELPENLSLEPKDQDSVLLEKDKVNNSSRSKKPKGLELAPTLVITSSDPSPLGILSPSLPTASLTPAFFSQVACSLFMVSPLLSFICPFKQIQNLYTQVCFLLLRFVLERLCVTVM
The essentials: as §1

Assay [12] addresses ETV1 (Homo sapiens, UniProt P50549 1-477). The essentials: as §1
Assay [13] has as its target T9, ERF (Homo sapiens, UniProt P50548 1-548).
T9 sequence: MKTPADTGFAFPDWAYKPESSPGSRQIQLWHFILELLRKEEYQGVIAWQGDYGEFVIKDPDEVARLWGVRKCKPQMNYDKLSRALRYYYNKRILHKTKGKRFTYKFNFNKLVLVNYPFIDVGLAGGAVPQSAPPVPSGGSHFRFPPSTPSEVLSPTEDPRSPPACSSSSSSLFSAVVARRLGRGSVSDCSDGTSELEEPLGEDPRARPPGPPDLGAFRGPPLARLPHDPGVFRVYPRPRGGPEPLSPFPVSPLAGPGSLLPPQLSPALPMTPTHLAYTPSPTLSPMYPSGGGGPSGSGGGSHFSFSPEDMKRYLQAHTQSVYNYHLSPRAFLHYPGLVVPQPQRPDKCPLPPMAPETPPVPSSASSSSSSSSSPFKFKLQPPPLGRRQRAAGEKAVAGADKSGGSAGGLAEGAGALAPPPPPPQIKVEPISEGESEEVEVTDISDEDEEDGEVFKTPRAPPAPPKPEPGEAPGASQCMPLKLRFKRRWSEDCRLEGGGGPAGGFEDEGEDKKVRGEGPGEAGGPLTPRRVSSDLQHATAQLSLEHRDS
The essentials: as §1

In assay [14] the target is T10, ETV3L (Homo sapiens, UniProt Q6ZN32 1-361).
T10 sequence: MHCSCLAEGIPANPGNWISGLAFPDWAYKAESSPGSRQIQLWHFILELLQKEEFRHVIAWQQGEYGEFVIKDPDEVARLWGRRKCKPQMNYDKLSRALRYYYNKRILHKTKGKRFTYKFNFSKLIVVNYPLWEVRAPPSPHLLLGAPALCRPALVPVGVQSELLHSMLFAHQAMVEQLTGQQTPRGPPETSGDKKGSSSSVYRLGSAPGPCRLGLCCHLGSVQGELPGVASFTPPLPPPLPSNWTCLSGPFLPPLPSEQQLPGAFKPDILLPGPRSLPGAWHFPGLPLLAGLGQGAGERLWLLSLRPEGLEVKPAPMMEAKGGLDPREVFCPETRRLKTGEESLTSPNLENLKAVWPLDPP
The essentials: as §1

For assay [15], the target named is T11, ETS2 (Homo sapiens, UniProt P15036 1-469).
T11 sequence: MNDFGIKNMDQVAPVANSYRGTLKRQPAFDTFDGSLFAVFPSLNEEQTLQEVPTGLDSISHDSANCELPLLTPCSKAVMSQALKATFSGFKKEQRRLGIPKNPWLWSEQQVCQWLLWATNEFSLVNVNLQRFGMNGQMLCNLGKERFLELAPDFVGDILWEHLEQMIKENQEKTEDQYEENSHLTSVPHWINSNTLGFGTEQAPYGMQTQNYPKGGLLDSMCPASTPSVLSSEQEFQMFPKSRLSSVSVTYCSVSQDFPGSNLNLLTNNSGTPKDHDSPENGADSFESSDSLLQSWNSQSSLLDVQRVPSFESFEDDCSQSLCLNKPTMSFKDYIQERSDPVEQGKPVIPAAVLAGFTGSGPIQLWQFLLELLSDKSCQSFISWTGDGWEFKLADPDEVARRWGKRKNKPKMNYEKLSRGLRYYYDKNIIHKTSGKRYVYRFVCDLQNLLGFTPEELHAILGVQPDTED
The essentials: as §1

Assay [16] addresses T12, SPDEF (Homo sapiens, UniProt O95238 1-335).
T12 sequence: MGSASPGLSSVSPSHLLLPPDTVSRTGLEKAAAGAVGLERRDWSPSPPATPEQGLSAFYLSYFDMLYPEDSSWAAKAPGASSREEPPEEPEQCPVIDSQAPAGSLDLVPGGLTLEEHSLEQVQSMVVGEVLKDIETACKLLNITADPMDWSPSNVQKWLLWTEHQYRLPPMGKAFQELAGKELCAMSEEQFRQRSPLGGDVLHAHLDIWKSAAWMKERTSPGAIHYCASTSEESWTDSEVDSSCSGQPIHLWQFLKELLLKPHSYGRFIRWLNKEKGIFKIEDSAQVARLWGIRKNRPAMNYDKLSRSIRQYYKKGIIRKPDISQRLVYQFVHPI
The essentials:
as §1

Assay [17] deals with T13, ETV7 (Homo sapiens, UniProt Q9Y603 1-341).
T13 sequence: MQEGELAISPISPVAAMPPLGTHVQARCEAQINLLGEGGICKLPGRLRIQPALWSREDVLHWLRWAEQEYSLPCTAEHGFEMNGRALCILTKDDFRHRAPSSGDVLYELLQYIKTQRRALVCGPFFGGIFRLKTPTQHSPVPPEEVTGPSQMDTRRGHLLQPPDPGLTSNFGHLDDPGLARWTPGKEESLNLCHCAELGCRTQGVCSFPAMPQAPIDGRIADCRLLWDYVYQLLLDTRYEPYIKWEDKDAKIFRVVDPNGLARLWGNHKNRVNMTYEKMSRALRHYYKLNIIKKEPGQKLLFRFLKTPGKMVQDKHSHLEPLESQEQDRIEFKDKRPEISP
The essentials:
as §1

ELF1, sequence (P32519 whole entry): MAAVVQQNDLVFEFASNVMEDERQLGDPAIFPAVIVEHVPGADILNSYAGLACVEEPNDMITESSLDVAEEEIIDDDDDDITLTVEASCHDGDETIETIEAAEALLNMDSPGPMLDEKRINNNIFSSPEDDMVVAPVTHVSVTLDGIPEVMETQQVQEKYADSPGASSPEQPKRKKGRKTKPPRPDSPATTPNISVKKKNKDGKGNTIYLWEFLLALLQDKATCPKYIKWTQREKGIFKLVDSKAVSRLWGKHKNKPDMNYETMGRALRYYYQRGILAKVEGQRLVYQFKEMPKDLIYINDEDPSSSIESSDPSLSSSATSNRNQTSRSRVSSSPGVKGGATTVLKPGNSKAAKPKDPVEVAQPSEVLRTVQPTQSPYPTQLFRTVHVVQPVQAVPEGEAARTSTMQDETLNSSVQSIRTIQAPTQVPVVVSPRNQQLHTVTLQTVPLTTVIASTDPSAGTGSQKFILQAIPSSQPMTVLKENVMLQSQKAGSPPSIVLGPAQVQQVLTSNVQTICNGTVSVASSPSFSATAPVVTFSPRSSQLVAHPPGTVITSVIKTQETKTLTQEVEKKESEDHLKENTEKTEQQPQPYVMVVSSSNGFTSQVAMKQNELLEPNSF
SPIB, sequence (Q01892 whole entry): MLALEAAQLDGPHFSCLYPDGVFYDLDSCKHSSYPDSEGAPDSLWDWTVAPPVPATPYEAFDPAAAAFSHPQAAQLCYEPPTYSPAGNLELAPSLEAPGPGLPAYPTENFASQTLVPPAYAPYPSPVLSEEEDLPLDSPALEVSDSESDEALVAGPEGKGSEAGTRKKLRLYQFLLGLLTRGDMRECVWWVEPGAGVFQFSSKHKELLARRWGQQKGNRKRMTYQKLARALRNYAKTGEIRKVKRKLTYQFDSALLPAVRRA
ETV1, sequence (P50549 whole entry): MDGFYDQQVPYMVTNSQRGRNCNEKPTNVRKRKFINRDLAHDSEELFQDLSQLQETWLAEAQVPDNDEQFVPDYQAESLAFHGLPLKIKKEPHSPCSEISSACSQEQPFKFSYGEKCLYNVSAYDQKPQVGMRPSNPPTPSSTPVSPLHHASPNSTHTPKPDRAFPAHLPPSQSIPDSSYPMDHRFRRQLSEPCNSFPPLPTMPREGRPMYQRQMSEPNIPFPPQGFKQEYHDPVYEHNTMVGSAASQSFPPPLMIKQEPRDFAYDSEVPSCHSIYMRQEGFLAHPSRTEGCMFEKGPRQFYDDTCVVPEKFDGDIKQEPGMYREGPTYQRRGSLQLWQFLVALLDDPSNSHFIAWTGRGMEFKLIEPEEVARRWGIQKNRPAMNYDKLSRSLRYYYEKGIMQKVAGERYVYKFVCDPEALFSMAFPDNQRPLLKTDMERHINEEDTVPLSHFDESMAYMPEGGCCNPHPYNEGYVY

As to GAGCTT, the binding signal was 1.08 fold enrichment (6-mer frequency, TF over GST control) in assay [1]; 1.04 fold enrichment (6-mer frequency, TF over GST control) in [2]; 1.04 fold enrichment (6-mer frequency, TF over GST control) in assay [3]; 1.03 fold enrichment (6-mer frequency, TF over GST control) in assay [4].

For the sequence AGCGAT, the binding signal in assay [5] was 1.11 fold enrichment (6-mer frequency, TF over GST control); in [1] it was 1.07 fold enrichment (6-mer frequency, TF over GST control); in [6], 1.06 fold enrichment (6-mer frequency, TF over GST control); in assay [7] it was 1.09 fold enrichment (6-mer frequency, TF over GST control); in assay [8] it was 1.07 fold enrichment (6-mer frequency, TF over GST control); in assay [9] it was 1.02 fold enrichment (6-mer frequency, TF over GST control). The binding signal is 1.05 fold enrichment (6-mer frequency, TF over GST control) in assay [10]; 1.14 fold enrichment (6-mer frequency, TF over GST control) in assay [2]; 1.07 fold enrichment (6-mer frequency, TF over GST control) in assay [11]; 1.2 fold enrichment (6-mer frequency, TF over GST control) in assay [3]; 1.02 fold enrichment (6-mer frequency, TF over GST control) in [12]; 1.09 fold enrichment (6-mer frequency, TF over GST control) in assay [13]. In addition, the binding signal in assay [14] was 1.1 fold enrichment (6-mer frequency, TF over GST control); in assay [15] it was 1.09 fold enrichment (6-mer frequency, TF over GST control); in assay [16] it was 1.08 fold enrichment (6-mer frequency, TF over GST control); in [17] it was 1.09 fold enrichment (6-mer frequency, TF over GST control); in assay [4], 1.02 fold enrichment (6-mer frequency, TF over GST control).
